# Assay results taken from PubChem BioAssay AID1159580 (chemical genetic matrix, 2015).
# Where “and” joins values, the source holds several entries; their conditions need not be identical. Identical values can stand only once. Screen size: about 5,500 compounds; about 2,000 (36%) were called active. Not shown: some 18% with an inconclusive outcome. The list shows a part of the results. Values without a mark were called inactive. Rule as the data show it: active = normalized growth mostly below about 0.91 (no sharp cut-off); inconclusive = no clear call, values can overlap the other calls; inactive = mostly above about 0.92.
# Assay: chemical genetic growth profiling, strain panel (AID 1159580);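 also: tested at 20 µM; growth read once vehicle control cultures reached saturation at 30 °C; 1 = growth at the plate median or of vehicle wells; lower values mean less growth of the strain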
# Conditions: S. cerevisiae deletion strains, growth OD
smiles,measurement,setting,value
COC(=O)c1c(OC)cc2c(c1C)Oc1c(Cl)c(O)c(Cl)c(C)c1C(=O)O2,normalized growth,"locus YAL013W, strain DEP1, active compounds read low",0.879 (active)
same,normalized growth,"locus YAL021C, strain ccr4, active compounds read low",0.99
same,normalized growth,"locus YAL026C, strain drs2, active compounds read low",0.99
same,normalized growth,"locus YAL030W, strain snc1, active compounds read low",0.977
same,normalized growth,"locus YBL061C, strain skt5, active compounds read low",0.993
same,normalized growth,"locus YBR009C, strain hhf1, active compounds read low",0.993
same,normalized growth,"locus YBR021W, strain FUR4, active compounds read low",1.02
same,normalized growth,"locus YBR023C, strain chs3, active compounds read low",0.988
same,normalized growth,"locus YBR171W, strain sec66, active compounds read low",0.985
same,normalized growth,"locus YBR229C, strain ROT2, active compounds read low",0.909 (active)
same,normalized growth,"locus YBR231C, strain swc5, active compounds read low",0.989
same,normalized growth,"locus YBR279W, strain paf1, active compounds read low",0.992
same,normalized growth,"locus YCL011C, strain gbp2, active compounds read low",0.986
same,normalized growth,"locus YCL016C, strain dcc1, active compounds read low",0.99
same,normalized growth,"locus YCL029C, strain bik1, active compounds read low",0.925
same,normalized growth,"locus YCL069W, strain vba3, active compounds read low",1
same,normalized growth,"locus YCR088W, strain abp1, active compounds read low",0.975
same,normalized growth,"locus YDL005C, strain med2, active compounds read low",1
same,normalized growth,"locus YDL035C, strain GPR1, active compounds read low",0.906
same,normalized growth,"locus YDL040C, strain nat1, active compounds read low",0.98
same,normalized growth,"locus YDL074C, strain BRE1, active compounds read low",0.838
same,normalized growth,"locus YDL101C, strain DUN1, active compounds read low",0.912
same,normalized growth,"locus YDL134C, strain PPH21, active compounds read low",0.935
same,normalized growth,"locus YDL185W, strain tfp1, active compounds read low",0.937
same,normalized growth,"locus YDL192W, strain arf1, active compounds read low",0.949
same,normalized growth,"locus YDR001C, strain nth1, active compounds read low",0.986
same,normalized growth,"locus YDR069C, strain doa4, active compounds read low",0.968
same,normalized growth,"locus YDR101C, strain arx1, active compounds read low",0.965
same,normalized growth,"locus YDR137W, strain rgp1, active compounds read low",0.946
same,normalized growth,"locus YDR150W, strain NUM1, active compounds read low",0.896 (active)
same,normalized growth,"locus YDR159W, strain sac3, active compounds read low",0.963
same,normalized growth,"locus YDR162C, strain NBP2, active compounds read low",0.82 (active)
same,normalized growth,"locus YDR195W, strain ref2",1.09
same,normalized growth,"locus YDR297W, strain sur2, active compounds read low",0.981
same,normalized growth,"locus YDR318W, strain mcm21, active compounds read low",0.924
same,normalized growth,"locus YDR334W, strain swr1, active compounds read low",1.01
same,normalized growth,"locus YDR335W, strain msn5, active compounds read low",1
same,normalized growth,"locus YDR388W, active compounds read low",0.947
same,normalized growth,"locus YDR392W, strain spt3, active compounds read low",0.965
same,normalized growth,"locus YDR502C, strain sam2, active compounds read low",0.919 (active)
same,normalized growth,"locus YEL003W, strain gim4, active compounds read low",0.986
same,normalized growth,"locus YEL037C, strain rad23, active compounds read low",0.991
same,normalized growth,"locus YEL061C, strain CIN8 (second series), active compounds read low",0.988
same,normalized growth,"locus YEL061C, strain CIN8, active compounds read low",0.931
same,normalized growth,"locus YER015W, strain faa2, active compounds read low",0.991
same,normalized growth,"locus YER016W, strain bim1, active compounds read low",0.988
same,normalized growth,"locus YER110C, active compounds read low",0.929
same,normalized growth,"locus YER111C, strain swi4, active compounds read low",0.991
same,normalized growth,"locus YER155C, strain BEM2 (second series), active compounds read low",0.997
same,normalized growth,"locus YER155C, strain BEM2, active compounds read low",0.949
same,normalized growth,"locus YER167W, strain BCK2, active compounds read low",0.932
same,normalized growth,"locus YFR010W, strain ubp6, active compounds read low",0.982
same,normalized growth,"locus YGL078C, strain dbp3, active compounds read low",1
same,normalized growth,"locus YGL086W, strain mad1, active compounds read low",0.954
same,normalized growth,"locus YGL167C, strain pmr1, active compounds read low",0.954
same,normalized growth,"locus YGL173C, strain kem1, active compounds read low",0.985
same,normalized growth,"locus YGL227W, strain vid30, active compounds read low",0.991
same,normalized growth,"locus YGL240W, strain doc1, active compounds read low",0.993
same,normalized growth,"locus YGL248W, strain PDE1, active compounds read low",0.932
same,normalized growth,"locus YGL253W, strain hxk2, active compounds read low",0.997
same,normalized growth,"locus YGR078C, strain PAC10, active compounds read low",0.886
same,normalized growth,"locus YGR135W, strain pre9, active compounds read low",0.917
same,normalized growth,"locus YGR229C, strain SMI1, active compounds read low",0.852
same,normalized growth,"locus YGR252W, strain gcn5, active compounds read low",1.04
same,normalized growth,"locus YHR013C, strain ard1, active compounds read low",1.03
same,normalized growth,"locus YHR027C, strain rpn1, active compounds read low",0.997
same,normalized growth,"locus YHR030C, strain SLT2, active compounds read low",0.951 and 0.911
same,normalized growth,"locus YHR079C, strain IRE1 (second series), active compounds read low",0.943
same,normalized growth,"locus YHR079C, strain IRE1, active compounds read low",0.939
same,normalized growth,"locus YHR094C, strain hxt1, active compounds read low",0.948
same,normalized growth,"locus YHR129C, strain ARP1, active compounds read low",0.955
same,normalized growth,"locus YHR142W, strain chs7, active compounds read low",0.994
same,normalized growth,"locus YHR200W, strain rpn10, active compounds read low",0.938
same,normalized growth,"locus YIL066C, strain RNR3, active compounds read low",0.899
same,normalized growth,"locus YIL073C, strain SPO22, active compounds read low",0.969
same,normalized growth,"locus YIL125W, strain kgd1, active compounds read low",0.986
same,normalized growth,"locus YIR030C, strain dcg1, active compounds read low",0.925 (active)
same,normalized growth,"locus YJL092W, strain hpr5, active compounds read low",0.98
same,normalized growth,"locus YJL095W, strain BCK1 (second series), active compounds read low",1
same,normalized growth,"locus YJL095W, strain BCK1, active compounds read low",0.903 and 0.92
same,normalized growth,"locus YJL115W, strain asf1, active compounds read low",1
same,normalized growth,"locus YJL129C, strain trk1, active compounds read low",0.949
same,normalized growth,"locus YJL134W, strain LCB3, active compounds read low",0.922 (active)
same,normalized growth,"locus YJL154C, strain vps35, active compounds read low",0.97
same,normalized growth,"locus YJL164C, strain tpk1, active compounds read low",0.983
same,normalized growth,"locus YJL166W, strain qcr8, active compounds read low",0.974
same,normalized growth,"locus YJL168C, strain set2, active compounds read low",0.931 (active)
same,normalized growth,"locus YJL187C, strain SWE1 (second series), active compounds read low",0.916
same,normalized growth,"locus YJL187C, strain SWE1, active compounds read low",0.984
same,normalized growth,"locus YJR043C, strain POL32, active compounds read low",0.977
same,normalized growth,"locus YJR066W, strain TOR1, active compounds read low",0.867
